This is an account of results in the supplement of paper PMC7765376.

For the test, the system named is PEO-1. Put plainly: Excess HSA synergy score (sum over dose matrix of excess over highest single agent) (score (summed % response)); higher = less synergy / more antagonism (negative = synergy). The conditions noted are these: 72 h, read-out: viability/apoptosis luminescence (CellTiter-Glo or Caspase3-Glo / not stated per table). For orientation: ATP-based viability assays read luminescence as a measure of living cells.

Setting [1] is: matrix design: 6x6, 5-fold dilutions (primary screen).
Where [2] appears, read: matrix design: 10x10, 9-step dilutions (confirmatory).

Molecules are shown by their SMILES. Counter-ions that a name gives are not always drawn. Over roughly 1,500 compounds, “Excess HSA synergy score (sum over dose matrix of excess over highest single agent)” has its median near 43; the lowest 2% begin near -900. This is one part of a sample in which the lowest values are shown more often than they occur.

For `CC(/C=C1\SC(=S)N(CC(=O)O)C1=O)=C\c1ccccc1` [Epalrestat] + CC[C@H](NC(=O)[C@H](C)NC)C(=O)N1C[C@@H](O)C[C@H]1Cc1c(-c2[nH]c3cc(F)ccc3c2C[C@@H]2C[C@H](O)CN2C(=O)[C@H](CC)NC(=O)[C@H](C)NC)[nH]c2cc(F)ccc12 [Birinapant], the “Excess HSA synergy score” value under setting [1] came to 114.

Regarding `CO/N=C(\C(=O)N[C@@H]1C(=O)N2C(C(=O)O)=C(Cn3ccc(=N)n3CCO)CS[C@H]12)c1csc(N)n1` [Cefoselis sulfate] + CC[C@H](NC(=O)[C@H](C)NC)C(=O)N1C[C@@H](O)C[C@H]1Cc1c(-c2[nH]c3cc(F)ccc3c2C[C@@H]2C[C@H](O)CN2C(=O)[C@H](CC)NC(=O)[C@H](C)NC)[nH]c2cc(F)ccc12 [Birinapant], the “Excess HSA synergy score” value under setting [1] was 200.

For `N#CC(=Cc1ccc(O)c(O)c1)C(=O)NCc1ccccc1` [Tyrphostin B42] + CC[C@H](NC(=O)[C@H](C)NC)C(=O)N1C[C@@H](O)C[C@H]1Cc1c(-c2[nH]c3cc(F)ccc3c2C[C@@H]2C[C@H](O)CN2C(=O)[C@H](CC)NC(=O)[C@H](C)NC)[nH]c2cc(F)ccc12 [Birinapant], under setting [1], the “Excess HSA synergy score” value was determined as 83.7.

With `Cc1[nH]c2ccccc2c1CCNCc1ccc(/C=C/C(=O)NO)cc1` [Panobinostat] + CC[C@H](NC(=O)[C@H](C)NC)C(=O)N1C[C@@H](O)C[C@H]1Cc1c(-c2[nH]c3cc(F)ccc3c2C[C@@H]2C[C@H](O)CN2C(=O)[C@H](CC)NC(=O)[C@H](C)NC)[nH]c2cc(F)ccc12 [Birinapant], the “Excess HSA synergy score” value under setting [1] was -159 and the “Excess HSA synergy score” value under setting [2] was -1360.

Regarding `O=C(/C=C/c1ccc(CN(CCO)CCc2c[nH]c3ccccc23)cc1)NO` [Dacinostat] + CC[C@H](NC(=O)[C@H](C)NC)C(=O)N1C[C@@H](O)C[C@H]1Cc1c(-c2[nH]c3cc(F)ccc3c2C[C@@H]2C[C@H](O)CN2C(=O)[C@H](CC)NC(=O)[C@H](C)NC)[nH]c2cc(F)ccc12 [Birinapant], under setting [1], the “Excess HSA synergy score” value is -67.4.

For the compound `O=C(/C=C/c1cccc(S(=O)(=O)Nc2ccccc2)c1)NO` [Belinostat] + CC[C@H](NC(=O)[C@H](C)NC)C(=O)N1C[C@@H](O)C[C@H]1Cc1c(-c2[nH]c3cc(F)ccc3c2C[C@@H]2C[C@H](O)CN2C(=O)[C@H](CC)NC(=O)[C@H](C)NC)[nH]c2cc(F)ccc12 [Birinapant], the “Excess HSA synergy score” value under setting [1] was -26.7.

For the compound `CC[C@]12C=CCN3CC[C@@]4(c5cc([C@@]6(C(=O)OC)C[C@@H]7C[C@@H](C(C)(F)F)CN(Cc8c6[nH]c6ccccc86)C7)c(OC)cc5N(C)[C@H]4[C@@](O)(C(=O)OC)[C@@H]1OC(C)=O)[C@@H]32` [Vinflunine] + CC[C@H](NC(=O)[C@H](C)NC)C(=O)N1C[C@@H](O)C[C@H]1Cc1c(-c2[nH]c3cc(F)ccc3c2C[C@@H]2C[C@H](O)CN2C(=O)[C@H](CC)NC(=O)[C@H](C)NC)[nH]c2cc(F)ccc12 [Birinapant], the “Excess HSA synergy score” value by setting is: under setting [1], -106; under setting [2], -752.

For `O=C(N[C@@H](c1ccccc1)[C@@H]1CCCCN1)c1cccc(C(F)(F)F)c1Cl` + CC[C@H](NC(=O)[C@H](C)NC)C(=O)N1C[C@@H](O)C[C@H]1Cc1c(-c2[nH]c3cc(F)ccc3c2C[C@@H]2C[C@H](O)CN2C(=O)[C@H](CC)NC(=O)[C@H](C)NC)[nH]c2cc(F)ccc12 [Birinapant], the “Excess HSA synergy score” value under setting [1] came to 61.9.

As for `CCc1c2c(nc3ccc(O)cc13)-c1cc3c(c(=O)n1C2)COC(=O)[C@]3(O)CC` + CC[C@H](NC(=O)[C@H](C)NC)C(=O)N1C[C@@H](O)C[C@H]1Cc1c(-c2[nH]c3cc(F)ccc3c2C[C@@H]2C[C@H](O)CN2C(=O)[C@H](CC)NC(=O)[C@H](C)NC)[nH]c2cc(F)ccc12 [Birinapant], under setting [1], the “Excess HSA synergy score” value stood at 0.514.

`CC[C@@]1(O)C(=O)OCc2c1cc1n(c2=O)Cc2cc3cc(O)ccc3nc2-1` [10-hydroxycamptothecin] + CC[C@H](NC(=O)[C@H](C)NC)C(=O)N1C[C@@H](O)C[C@H]1Cc1c(-c2[nH]c3cc(F)ccc3c2C[C@@H]2C[C@H](O)CN2C(=O)[C@H](CC)NC(=O)[C@H](C)NC)[nH]c2cc(F)ccc12 [Birinapant]: the “Excess HSA synergy score” value under setting [1] was -38.5.

Regarding `CC[C@@]1(O)C(=O)OCc2c1cc1n(c2=O)Cc2cc3c(CN(C)C)c(O)ccc3nc2-1` [Topotecan hydrochloride] + CC[C@H](NC(=O)[C@H](C)NC)C(=O)N1C[C@@H](O)C[C@H]1Cc1c(-c2[nH]c3cc(F)ccc3c2C[C@@H]2C[C@H](O)CN2C(=O)[C@H](CC)NC(=O)[C@H](C)NC)[nH]c2cc(F)ccc12 [Birinapant], the “Excess HSA synergy score” value is -166 under setting [1] and -963 under setting [2].

Consider `O=C(C1CC1)N1CC[C@@H](Cn2c(-c3ccc(-c4ccc5occc5c4)cc3)nc3cnccc32)C1` + CC[C@H](NC(=O)[C@H](C)NC)C(=O)N1C[C@@H](O)C[C@H]1Cc1c(-c2[nH]c3cc(F)ccc3c2C[C@@H]2C[C@H](O)CN2C(=O)[C@H](CC)NC(=O)[C@H](C)NC)[nH]c2cc(F)ccc12 [Birinapant], for which the “Excess HSA synergy score” value under setting [1] is 117.

For the compound `CCCCCN(CCC12CC3CC(CC(C3)C1)C2)C(=O)NCCCc1ccncc1` + CC[C@H](NC(=O)[C@H](C)NC)C(=O)N1C[C@@H](O)C[C@H]1Cc1c(-c2[nH]c3cc(F)ccc3c2C[C@@H]2C[C@H](O)CN2C(=O)[C@H](CC)NC(=O)[C@H](C)NC)[nH]c2cc(F)ccc12 [Birinapant], under setting [1], the “Excess HSA synergy score” value is 297.

With `Cn1cc(/C=C/C(=O)c2cccc(F)c2)cc1/C=C/C(=O)NO` + CC[C@H](NC(=O)[C@H](C)NC)C(=O)N1C[C@@H](O)C[C@H]1Cc1c(-c2[nH]c3cc(F)ccc3c2C[C@@H]2C[C@H](O)CN2C(=O)[C@H](CC)NC(=O)[C@H](C)NC)[nH]c2cc(F)ccc12 [Birinapant], the “Excess HSA synergy score” value under setting [1] came to 132.

Take `COC1=C2C[C@@H](C)C[C@H](OC)[C@H](O)[C@@H](C)/C=C(\C)[C@H](OC(N)=O)[C@@H](OC)/C=C\C=C(/C)C(=O)NC(=CC1=O)C2=O` [Geldanamycin] + CC[C@H](NC(=O)[C@H](C)NC)C(=O)N1C[C@@H](O)C[C@H]1Cc1c(-c2[nH]c3cc(F)ccc3c2C[C@@H]2C[C@H](O)CN2C(=O)[C@H](CC)NC(=O)[C@H](C)NC)[nH]c2cc(F)ccc12 [Birinapant]: the “Excess HSA synergy score” value reads like this: under setting [1], 115; under setting [2], -710.
